Source: PubChem
Hits are enriched below; roughly 18% of the tested compounds scored in any of these assays.
TDP1 block: qHTS Assay for Inhibitors of Tyrosyl-DNA Phosphodiesterase (TDP1). Tyrosyl-DNA phosphodiesterase 1 (Homo sapiens), Q9NUW8. recombinant TDP1, AlphaScreen DNA substrate cleavage. Potency, µM (titrated, usually from 130 µM), usual class: inhibitors. actives 0.28% (n = 350,000). AID 485290, 2010; also: nearly all actives have a fitted effect of over 40% in size
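Signal: AlphaScreen proximity between streptavidin donor and anti-FITC acceptor beads on intact substrate. Reaction: Tdp1 1 nM, substrate 15 nM final, 5 min RT after 15 min compound preincubation.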
TDP1 cell noCPT: qHTS for Inhibitors of human tyrosyl-DNA phosphodiesterase 1 (TDP1): qHTS in cells in absence of CPT. actives 15% (n = 420,000). Potency, µM (series often up to 46.2 µM), actives largely listed as inhibitors. DT40 Tdp1-/- hTDP1 cells, no CPT, ATP luminescence, 48 h. AID 686978, 2013; also: nearly all actives have a fitted effect of over 55% in size
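Stably hTDP1-transfected Tdp1-null chicken DT40 cells were treated with library compounds minus camptothecin and grown for at least 48 hr at 37 °C, after which cellular ATP was quantified by luminescence.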
PLK1 PBD block: qHTS for Inhibitors of PLK1-PDB (polo-like kinase 1 - polo-box domain): Primary Screen | actives 2.8% (n = 360,000) | AID 720504, 2013 | Potency, µM, hits mostly inhibitors | Plk1 PBD binding of FITC phosphopeptide, fluorescence polarization | Serine/threonine-protein kinase PLK1 (Homo sapiens), P53350; also: series mostly up to about 57 µM; nearly all actives have a fitted effect of over 65% in size
Target sequence (P53350 whole entry, looked up, the tested form may be a part): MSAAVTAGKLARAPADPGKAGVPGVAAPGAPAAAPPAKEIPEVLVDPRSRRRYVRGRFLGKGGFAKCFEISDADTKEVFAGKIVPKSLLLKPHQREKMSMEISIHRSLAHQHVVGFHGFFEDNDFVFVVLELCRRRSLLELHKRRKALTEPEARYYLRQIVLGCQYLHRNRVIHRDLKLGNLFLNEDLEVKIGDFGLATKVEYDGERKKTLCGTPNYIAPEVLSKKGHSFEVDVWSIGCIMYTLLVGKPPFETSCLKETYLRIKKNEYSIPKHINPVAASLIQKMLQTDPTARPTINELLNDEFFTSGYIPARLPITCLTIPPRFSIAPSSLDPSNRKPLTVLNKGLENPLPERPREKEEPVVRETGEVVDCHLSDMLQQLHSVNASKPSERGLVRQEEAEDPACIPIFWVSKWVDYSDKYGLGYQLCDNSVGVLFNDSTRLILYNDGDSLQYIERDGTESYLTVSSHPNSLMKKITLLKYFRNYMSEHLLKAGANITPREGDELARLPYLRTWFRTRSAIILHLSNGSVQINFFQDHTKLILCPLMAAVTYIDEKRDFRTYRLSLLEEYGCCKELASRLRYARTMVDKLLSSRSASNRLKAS
GCN5L2 inh: qHTS Assay for Inhibitors of GCN5L2; actives 0.21% (n = 390,000); Potency, µM (doses to about 58.9 µM), hits mostly inhibitors; AID 504327, 2011; GCN5L2 HAT assay, ThioGlo1 CoA-SH fluorescence
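GCN5L2 (20 nM) in 50mM HEPES pH 7.5, 0.1mM EDTA, 0.01% Tween-20 preincubated 15 min with compounds at room temperature. Reaction started with H3(1-25) 75uM, acetyl-CoA 70uM, ThioGlo1 50uM; CoA-thiol fluorescence (Ex340/Em540) read at 0 and 20 min.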
TDP1 cell CPT: qHTS for Inhibitors of human tyrosyl-DNA phosphodiesterase 1 (TDP1): qHTS in cells in presence of CPT; chicken DT40 Tdp1-/-;hTDP1 cells + 20 nM CPT, ATP luminescence, 48 h; actives 12% (n = 420,000); Potency, µM (doses to about 46.2 µM), most hits filed as inhibitors; also: nearly all actives have a fitted effect of over 55% in size
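Chicken DT40 Tdp1-/- cells stably complemented with human TDP1 were seeded at 400 cells/well in medium containing 20 nM camptothecin, exposed to pin-transferred compounds, and grown at 37 °C for at least 48 hr. Viability was read as ATP luminescence.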
VDR inhibitor: Inhibitors of the vitamin D receptor (VDR): qHTS | Vitamin D3 receptor (Homo sapiens), P11473 | VDR-SRC2-3 peptide fluorescence polarization, 2 h | Potency, µM, usual class: inhibitors | actives 0.93% (n = 400,000) | AID 504847, 2011
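The screen uses fluorescence polarization to detect compounds that interfere with recruitment of the SRC2-3 coactivator peptide to VDR; plates are read after 2 h at room temperature.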
A number is an active result; 0 = inactive; ? = inconclusive; - = no result given; [ ] = another dose, or the depositor's remark. Calls follow the shape of the dose curve; as a rule, active = well fitted curve in the direction sought with a large enough effect; inconclusive = small, poorly fitted or top-dose-only effect, or another doubt; inactive = no such curve, though single readings can be large; an effect the other way counts as inactive or inconclusive.

SMILES	TDP1 block	TDP1 cell noCPT	PLK1 PBD block	GCN5L2 inh	TDP1 cell CPT	VDR inhibitor
Cc1cc(C(=O)O)ccc1-c1ccc(/C=C2\NC(=O)N(Cc3ccccc3Cl)C2=O)o1	0	0	17µM	?	0	?
Cc1cccc(CNc2cc(-c3ccccc3C)ncn2)c1	-	6.5µM	-	0	15µM	?
CCCc1c2ccccc2nc2ccccc12	0	?	0	0	0	0
S=c1[nH]nc(C2CCCCC2)n1/N=C/C=C/c1ccccc1	0	?	?	?	26µM	0
CCCCCCCC/C=C\CCCCCCCC(=O)NCCc1ccc(O)c(O)c1	0	2.9µM	24µM	?	1µM	?
Clc1ncc(C#Cc2ccccc2)c2ncncc12	0	0.79µM	-	-	1.4µM	28µM
Cc1nc2ccc(NC(=O)NCCCO)cc2s1	0	0	0	0	0	0
CC(C)(C)c1ccc(C(=O)N2CCNCC2)cc1	0	0	0	0	0	0
O=C(Cc1cccc2ccccc12)N/N=C/c1ccc(Sc2cccc3cccnc23)o1	0	-	-	0[0.501 µM]	-	-
CCOC(=O)CNC(=O)N(CCOC)CC1CCCN(C2Cc3ccccc3C2)C1 (centres undefined)	-	0	0	0	0	0
Cc1cc(C(=O)C(C)Cl)c(C)n1Cc1ccco1 (centres undefined)	0	?	21.2µM	0	?	0
Cc1ccc([C@H]2C[C@@H](O)[C@H](n3cc(C4CC4)nn3)CN2C(=O)c2cccs2)cc1	-	20.6µM	0	-	?	-
CC(=O)c1ccc(-c2ccc([C@H]3[C@H]4C=CC[C@@H](C)[C@@H]4C(=O)N3Cc3ccccc3)c(F)c2)cc1	0	13µM	0	0	13µM	0
Nc1nc(N2CCN(c3ccccn3)CC2)nc2ccccc12	-	?	0	0	0	0
COc1ccc(NC(=O)C2(C)CCN2Cc2ccc3ccccc3c2)cc1OC (centres undefined)	-	?	0	-	?	-
COc1cc(Cl)c(NS(=O)(=O)c2ccc(-c3ccc(=O)[nH]n3)o2)c(OC)c1	0	0	0	0	0	0
O=S(=O)(c1ccccc1)[C@@]1(c2ccc(Br)cc2)C[C@@H]2ON=C(c3cccc(Br)c3)[C@@H]2C1	0	18µM	0	0	?	0
Cc1nc(NCc2ccccc2)c2cc[nH]c2n1	-	12µM	0	0	?	0
Cc1ccc(C)c(N2CCN(CCCNC(=O)c3ccc4nc(N5CCCCC5)sc4c3)CC2)c1	0	10.3µM	-	0	18.4µM	0
CCN(CC)S(=O)(=O)c1ccc2c(c1)N(CC(=O)NCCCN1CCN(c3cc(C)ccc3C)CC1)C(=O)CO2	0	4.6µM	-	0	2.6µM	0
CC(C)NC(=O)N1c2ccccc2Sc2ccccc21	-	?	0	0	?	0
OC[C@@H](O)C(O)[C@H](O)CO	-	0	-	-	0	-
Cc1cc(C)c2c(=O)n(CC(=O)NC3CCCC3)sc2n1	-	4.1µM	1.9µM	?	2.9µM	10µM
S=C(NN=C(c1ccccc1)c1ccccn1)N(Cc1ccccn1)Cc1ccccn1	-	0.15µM	?	-	0.15µM	0
COc1ccccc1/C=C1\Cc2ccccc2C1=O	0	?	0	0	?	0
SMILES	TDP1 block	TDP1 cell noCPT	PLK1 PBD block	GCN5L2 inh	TDP1 cell CPT	VDR inhibitor
CCN(CC)c1nc(C(F)(F)F)nc2c1nnn2Cc1ccccc1	-	0	0	0	0	0
Cc1ccc(C(NC(=O)NC(C)c2ccccc2)C(Cl)(Cl)Cl)cc1F (centres undefined)	0	0	0	0	18.4µM	0
CCOc1ccc(CCNC(=O)CCn2cccc2)cc1OCC	0	0	0	0	0	0
Nc1ccc(C(=O)N/N=C\c2cc(N=Nc3cccc4ccccc34)ccc2O)cc1	0	4.6µM	0	0	5.2µM	0
COc1cccc(/C=N/NC(=S)NC2CC3CCC2C3)c1OC (centres undefined)	0	20.6µM	0	0	?	0
COc1ccc2c(c1)C1(Nc3ccccc3-c3nc4ccccc4n31)C(=O)N2C (centres undefined)	0	20.6µM	0	0	?	0
Cc1ccc(-n2nc3c(=O)n(CCCC(=O)NC4CCC(C)CC4)nc(C)c3c2C)cc1 (centres undefined)	0	?	0	0	?	0
CCCCN1CC(COCc2ccccc2)Oc2cccc(Oc3ccc(OC)cc3)c2S1(=O)=O (centres undefined)	-	18.4µM	0	-	?	0
CC1=C(CC(=O)NCC(=O)NCC(=O)O)c2cc(F)ccc2/C1=C/c1ccc(S(C)=O)cc1 (centres undefined)	-	0	0	0	0	0
CCOc1nc(N2CCOCC2)nc(C)c1[N+](=O)[O-]	0	0	29.9µM	0	0	0
CCCCc1nc2cc(C(=O)NCc3cc(C)n(C)n3)ccc2o1	0	0	0	0	0	0
O=S(=O)(c1ccc(Cl)cc1)N1CCN(c2ccccn2)CC1	0	0	0	0	0	0
O=C(NCc1ccccc1)NC1CCCCC1	0	0	0	0	0	0
O=c1ccc(-c2ccccc2)nn1Cc1ccc(F)cc1Cl	0	?	0	0	?	0
CC1CCN(C(=O)COC(=O)c2ccccc2NCCO)CC1	-	0	0	-	0	-
COC(=O)[C@@]1(Cc2ccc(OC)cc2)[C@H]2c3cc(C(=O)N(C)C)n(Cc4ccc(OC)c(OC)c4)c3C[C@H]2CN1C(=O)c1ccccc1	0	-	-	-	-	-
CC(C(=O)NC1CCCc2ccccc21)N1CCN(c2ccc(F)cc2)CC1 (centres undefined)	0	16.4µM	0	0	?	0
CC1CCN(Cc2c(C(=O)N/N=C/c3ccc(C(F)(F)F)cc3)nnn2-c2nonc2N)CC1	0	?	0	0	?	0
O=C(NCCc1ccccc1)C1CCN(S(=O)(=O)c2cccc3nonc23)CC1	0	0	0	0[0.501 µM]	0	0
O=S(=O)(Nc1ccc(-c2ccc(N3CCCC3)nn2)cc1)c1ccc(C(F)(F)F)cc1	0	?	-	0	?	0
COc1cc(C(=O)O)c([N+](=O)[O-])c(OC)c1OC	0	0	0	0	0	0
COCCN=C1Sc2nc3ccc(C)cc3cc2CN1Cc1cccs1	0	21µM	0	0	?	0
O=C(CNc1ccc(F)cc1)N/N=C/c1c(O)ccc2ccccc12	-	9.2µM	0	0	10.3µM	0
O=C1NC2(CCCCC2)C(=O)N1/N=C/c1ccc(O)cc1O	0	?	21µM	0	?	0
COc1ccc(CCNCC(O)Cn2c3ccccc3c3ccccc32)cc1OC (centres undefined)	0	12µM	0	0	13µM	0
